From PubChem BioAssay
This is a sample that favours compounds with a hit; in the whole collection about 5% have one here.
LmPK inhibitor = qHTS Assay for Inhibitors of Leishmania Mexicana Pyruvate Kinase (LmPK); Q27686; purified LmPK, Kinase-Glo ATP luminescence, 1 h; Potency, µM (series often up to 57.5 µM), for inactives: top-dose activity change, negative = inhibition, actives largely listed as inhibitors; hit rate 0.37% among 290,000; AID 1721, 2009; also: potency is read from the fitted curve at half-maximal effect
Target sequence (Q27686 whole entry, looked up): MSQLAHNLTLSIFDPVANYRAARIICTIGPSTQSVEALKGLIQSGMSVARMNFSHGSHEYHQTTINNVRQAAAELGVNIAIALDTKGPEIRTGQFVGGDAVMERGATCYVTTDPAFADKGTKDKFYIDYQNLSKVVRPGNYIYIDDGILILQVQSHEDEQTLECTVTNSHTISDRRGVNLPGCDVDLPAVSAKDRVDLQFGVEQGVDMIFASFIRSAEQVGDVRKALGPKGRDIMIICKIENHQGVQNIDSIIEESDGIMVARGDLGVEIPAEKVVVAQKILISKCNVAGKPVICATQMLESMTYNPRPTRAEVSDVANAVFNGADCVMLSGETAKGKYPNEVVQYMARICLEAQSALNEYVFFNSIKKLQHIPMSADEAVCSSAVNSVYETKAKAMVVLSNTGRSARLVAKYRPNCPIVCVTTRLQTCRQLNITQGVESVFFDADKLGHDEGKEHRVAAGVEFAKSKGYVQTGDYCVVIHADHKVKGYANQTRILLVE
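In 50 mM imidazole pH 7.2 with 7 mM MgCl2, LmPK (0.1 nM) turned over PEP (0.5 mM) and ADP (0.1 mM) for 1 h at room temperature. Luciferase read-out of ATP.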
VACV Venus inh = qHTS for Stage-Specific Inhibitors of Vaccinia Orthopoxvirus: Venus Reporter Primary qHTS. Vaccinia virus Venus reporter expression, fluorescence. Potency, µM (highest dose often 36.5 µM), for the others: at the highest dose activity change, negative = inhibition, hits mostly inhibitors. hit rate 0.46% among 330,000; calls by dose curve; tested in A549 cells; also: potency is read from the fitted curve at half-maximal effect; nearly all actives have a fitted effect of over 30% in size
Vaccinia mCherry = qHTS for Stage-Specific Inhibitors of Vaccinia Orthopoxvirus: mCherry Reporter Primary qHTS. Vaccinia virus mCherry reporter infection, fluorescence. Potency, µM (doses to about 36.5 µM), for inactives: at the top dose activity change, negative = inhibition, hits mostly inhibitors. hit rate 0.63% among 310,000. AID 720579, 2013; calls by dose curve; tested in A549 cells; also: potency is read from the fitted curve at half-maximal effect; nearly all actives have a fitted effect of over 35% in size
TbPYK inhibitor = qHTS of Trypanosoma Brucei Inhibitors. AID 624173, 2012. TbPYK enzyme, Kinase-Glo Plus ATP luminescence, 45 min. pyruvate kinase (Trypanosoma brucei), Q57TT1. Potency, µM (series often up to 76.8 µM), inactives show top-dose activity, negative = inhibition, most hits filed as inhibitors. hit rate 0.12% among 410,000; also: potency is read from the fitted curve at half-maximal effect; nearly all actives have a fitted effect of over 50% in size
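Luminescent Kinase-Glo Plus end-point after 45 min room-temperature reaction of T. brucei pyruvate kinase started with 130 uM ADP (final). Buffer TEA 50 mM pH 7.2 with KCl, MgCl2, BSA, Tween-20; titration-based qHTS with fitted concentration-effect curves.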
HCMV inh = qHTS Assay for inhibitors of the human cytomegalovirus (HCMV). HFF cells, HCMV-luciferase reporter, 72 h; stronger effect = lower value. activity change, negative = inhibition, % at 57.5 µM. hit rate 4.5% among 410,000. AID 1259415, 2018; in the data active = activity change below about -60%; inconclusive = no clear call, values can overlap the other calls; inactive = above about -39%
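Two compound doses tested in HFFs infected with HCMV-luciferase, MOI 1 PFU/cell, 72 h at 37C. Lysate luminescence read with OneGlo; data normalized against buffer-only and 10uM Salinomycin inhibitor controls.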
* = called active by the depositor; i = inactive; ? = inconclusive; nt = no result shown; ! = not active in a repeat; [ ] = remark or other dose. Unless noted, calls follow the shape of the dose curve; as a rule, active = well fitted curve in the direction sought with a large enough effect; inconclusive = small, poorly fitted or top-dose-only effect, or another doubt; inactive = no such curve, though single readings can be large; an effect the other way counts as inactive or inconclusive. % is scaled to controls: 0 for no effect and ±100 for the full control effect.

SMILES	LmPK inhibitor	VACV Venus inh	Vaccinia mCherry	TbPYK inhibitor	HCMV inh
COc1ccc(C)c2sc(N(CCCN(C)C)C(=O)c3ccc(S(=O)(=O)N4CCc5ccccc5C4)cc3)nc12	nt	?	?	-7.7%	-97.8*
COc1ccc(N2CCN(C(=O)c3cc4c(C)nc5ccccc5c4o3)CC2)cc1	8.2%	nt	nt	0.9%	-99.9*
O=c1c2ccccc2[nH]c(=S)n1Cc1cccs1	0.5%	-1.8%	i	-15.0%	-68.2*
O=C(NCCCn1ccnc1)c1ccc(N2CCCCCC2)c([N+](=O)[O-])c1	-2.5%	-13.3%	i	-3.2%	-60.9*
Nc1ccc(-c2cnc(N)c(C(=O)c3cccnc3)n2)cn1	nt	10µM*	?	-5.2%	nt
Cn1cccc1C(=O)OCc1ccc(F)cc1	1.0%	-5.1%	i	-1.3%	-74.9*
O=C(NNC(=O)c1cccc(S(=O)(=O)N2CCc3ccccc32)c1)c1ccccc1	12.7%	?	-29.0%	0.0%	?
CCn1nc(C(=O)OCc2c(C)noc2C)c2ccccc2c1=O	-2.4%	nt	nt	-2.6%	-22.6
CCOC(=O)c1c(C(F)(F)F)cc(-c2ccc(F)cc2)nc1C	-7.3%	-15.0%	-6.7%	4.8%	28.9
Cc1cccc(Cn2c(SCc3ccc(C(=O)N4CCCCCC4)cc3)nc3ccncc32)c1	nt	?	?	2.1%	-90.2*
CC(=O)C1=C(O)C(=O)N(c2ccc(Br)cn2)C1c1cccc([N+](=O)[O-])c1 (stereo not given)	2.6%	nt	nt	4.5%	-104.9*
CC1(C)CN=c2s/c(=C\c3ccc(Cl)cc3)c(=O)n2C1	0.9%	?	10µM*	-9.2%	?
CCN1CCN(c2cc(C(C)C)nc3c(-c4ccccc4)c(C)nn23)CC1	2.6%	-27.0%	?	4.1%	-92.7*
CN1/C(=C/C(=O)c2cccs2)Sc2ccccc21	?	nt	nt	nt	265.5
Cc1ccc(NC(=O)c2c(NC(=O)C(F)(F)F)sc3c2CCCCC3)cc1	nt	?	?	-3.6%	-99.7*
CCCOc1cccc(C(=O)N(Cc2ccccc2)C2CCS(=O)(=O)C2)c1 (stereo not given)	-1.1%	-3.3%	-9.4%	-2.0%	-65.7*
CC1=C(C(=O)N(C(C)C)C(C)C)CC(CC(=O)NCCCCc2ccccc2)C(=O)N1Cc1ccc(C(C)(C)C)cc1 (stereo not given)	nt	?	?	-16.5%	-104.6*
O=C(NCCCn1ccnc1)Nc1ccc(Cl)cc1	-0.5%	nt	nt	-2.5%	4.0
Clc1ccc(-c2c[n+](Cc3cccc(Cl)c3)c3n2CCC3)cc1	0.8%	-15.9%	-14.4%	-7.6%	-93.6*
COC(=O)c1ccc2c(c1)C(C)(C)C(/C=C/c1ccc(OC)c(OC)c1OC)=[N+]2C	1.5%	87.4%	-16.1%[1.46 µM]	-14.3%	-104.9*
Cc1ccccc1OCC(=O)Nc1ccc(NC(=O)c2ccco2)cc1	1.7%	nt	nt	-3.1%	-79.7*
COc1cc(CNc2ncnc3c2[nH]c2ccc(C)cc23)cc(OC)c1	5.9%	nt	nt	-1.8%	-65.4*
CCCCc1nc(N)c(C#N)c(-c2ccco2)c1CCC	7.0%	-7.2%	-5.1%	2.3%	-13.3
CSc1nnc(C(C)(C)C)c(=O)n1/N=C/c1ccc(C(C)C)cc1	-1.5%	0.7%	-12.3%	0.7%	-63.3*
O=C(Nc1c(-c2ccccc2)nc2ccccn12)c1ccccc1F	-11.5%	-6.9%	-9.1%	-5.2%	-63.8*!
SMILES	LmPK inhibitor	VACV Venus inh	Vaccinia mCherry	TbPYK inhibitor	HCMV inh
C/C(=N\NC(=O)c1ccccc1O)c1ccc(NC(=O)Cc2ccccc2)cc1	-0.5%	-13.9%	i	4.1%	193.6
CSc1ccc(/C=N/NC(=O)C[n+]2ccccc2)cc1	-5.4%	nt	nt	1.4%	nt
Clc1ccc(CNc2ccccn2)cc1	-4.8%	-0.1%	3.9%	1.8%	9.0
ClC(=C\c1ccccc1)/C=N/N1CCN(c2ccccn2)CC1	1.4%	-9.1%	?	-0.9%	-69.7*
Cc1sc2ncn(CC(=O)NCCCN3CC(C)CC(C)C3)c(=O)c2c1S(=O)(=O)N1CC(C)CC(C)C1 (stereo not given)	-2.8%	-7.6%	-3.5%	-0.5%	-13.2
Cc1ccc(-n2c(C)nc3c(cnn3-c3ccccc3C)c2=O)cc1F	nt	2.5%	-1.0%	0.1%	10.4
CCOc1ccccc1C(=O)NC(C(=O)NCc1ccc(F)cc1)C(C)C (stereo not given)	6.2%	-12.2%	-6.9%	-6.1%	-8.1
c1ccc(-c2cnnc(-c3ccccn3)n2)cc1	nt	-7.6%	-9.1%	-5.0%	-2.6
CN(CCc1ccccc1)C(=O)c1ccc(NC(=O)Cc2ccc(NC(=O)C3CCCN(C(=O)C4CC4)C3)cc2)cc1 (stereo not given)	nt	-7.5%	-2.2%	0.8%	-20.6
CC(OC(=O)CSCC(=O)Nc1ccc(Cl)cc1)C(=O)N(C)Cc1ccccc1 (stereo not given)	nt	-2.5%	-8.9%	2.7%	-17.5
CCc1ccc(-n2c(=O)c3c4c(sc3n(CC(=O)c3ccc(F)cc3)c2=O)CCC4)cc1	nt	-20.4%	-6.3%	-1.2%	-87.8*
COc1ccc(C(=O)NCCc2nnc3ccc(SCC(=O)NCc4ccccc4)nn23)cc1	-8.9%	-7.7%	-13.1%	-2.4%	7.2
COc1ccccc1Nc1nc(NCC(C)C)nc(N)c1[N+](=O)[O-]	-0.8%	?	-6.0%[7.34 µM]	-20.4%	-84.7*
COc1ccc(OC)c(N(CC(=O)NCc2ccccn2)S(C)(=O)=O)c1	-1.5%	nt	nt	-4.8%	12.4
O=C(Nc1ccccc1N1CCCC1)c1cccc(-c2cc3ccccc3oc2=O)c1	4.4%	-5.0%	-15.2%	1.2%	41.0
Cc1ccc(-n2c(O)c(C=Nc3ccc(S(N)(=O)=O)cc3)c(=O)[nH]c2=O)cc1	0.6%	-15.6%	-0.8%	-4.0%	-103.7*
Cc1ccc(CN2CCSc3ccc(C(=O)Nc4ccc(Cl)cc4)cc32)cc1	nt	-8.3%	-5.8%	-0.8%	23.7
O=C(Nc1ccc(F)cc1)Nc1nnc(SCC(=O)N2CCCCC2)s1	nt	-4.9%[7.34 µM]	-3.2%[7.34 µM]	3.7%	-74.9*
CCCOc1ccc(N2CC(C(=O)Nc3ccccc3C(=O)NC)CC2=O)cc1 (stereo not given)	-8.1%	-12.7%	0.9%	-1.1%	-6.4
Cc1nc(C)c(C(=O)N/N=C/c2cc(Br)ccc2O)s1	-3.0%	nt	nt	7.0%	-99.0*
CCC(C)NC(=O)c1ccc(-n2c(-c3ccccc3)cc3c2CCCC3)cc1 (stereo not given)	nt	-15.8%	-14.7%	0.7%	23.7
CCc1sc(NC(C)=O)nc1-c1ccccc1	2.7%	-17.2%	-22.6%	-5.4%	22.9
COc1ccc(-c2cc3nc(C)c(CCC(=O)NCCc4ccc(Cl)cc4)c(C)n3n2)c(OC)c1	nt	-7.9%	-15.3%	-5.5%	6.7
O=c1cc(-c2ccccc2)n2c(SCc3cccc([N+](=O)[O-])c3)nnc2[nH]1	nt	-3.0%	i	-2.6%	-39.6
Cc1ccc(C(=O)Nc2ccc(N3CCCCC3)cc2)cc1	nt	nt	nt	-5.5%	37.5
COc1ccc(-n2cccc2/C=C/[N+](=O)[O-])cc1	1.5%	-5.8%	i	1.4%	-101.6*
COc1cc(Nc2c3c(nc4ccccc24)CCCC3)cc(OC)c1OC	5.5%	?	?	-0.2%	-35.7
